A selection: hits, their analogues and other compounds. The true share with any hit is near 2.3%.
Mcl1 Noxa PPI = disrupts binding of human Mcl-1 to Noxa peptide | Q07820 | TR-FRET Mcl-1/Noxa peptide binding, 2 h | inhibition, % at 21.7 µM | hit rate 1.5% among 220,000 | AID 1022;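 active means compounds that cut the protein-peptide binding signal by more than 50% relative to plate controls in a single-dose test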;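 further: His-tagged Mcl-1 with rhodamine Noxa BH3 peptide and terbium anti-His antibody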
MCL1-BIM inh = inhibitors of human MCL1 binding to BIM-BH3 peptide | GST-MCL1 / FITC-Bim-BH3 fluorescence polarization | inhibition, % at 10.9 µM | hit rate 0.68% among 320,000 | AID 2057;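 active means inhibition above the mean inhibition of all tested compounds plus 3 SD, set per campaign, cut at about 40% in these data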;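 further: higher means more loss of mP so more displacement of Bim peptide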
Bcl-xL primary = Bcl-xL (human) inhibition; inhibition, % at 10.9 µM; Q07817; hit rate 0.7% among 320,000; GST-Bcl-xL / FITC-Bim BH3 peptide fluorescence polarization; AID 2129;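 active means inhibition above the mean of all tested compounds plus 3 SD, cutoff set per campaign, cut at about 30% in these data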;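 further: inhibitors lower millipolarization by displacing the labeled peptide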
Target sequence (Q07817 whole entry, looked up): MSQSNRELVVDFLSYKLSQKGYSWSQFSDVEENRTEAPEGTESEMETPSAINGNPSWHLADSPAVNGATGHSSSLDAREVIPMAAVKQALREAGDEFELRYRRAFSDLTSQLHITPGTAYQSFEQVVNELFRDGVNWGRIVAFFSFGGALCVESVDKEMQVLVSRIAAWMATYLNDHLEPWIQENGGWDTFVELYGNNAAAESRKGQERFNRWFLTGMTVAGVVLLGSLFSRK
Bim-Mcl-1 = human Bim-Mcl-1 interaction inhibition; Bead-based flow cytometry, Bim peptide-Mcl-1 binding; inhibition, % at 10 µM; hit rate 0.1% among 190,000; in the data active means inhibition above about 40%
GLD-1 RNA inh = GLD-1-TGE RNA interaction inhibition (C. elegans). Q17339. purified GLD-1 + fluorescein TGE RNA, fluorescence polarization. inhibition, % at 5.96 µM. hit rate 0.44% among 320,000. AID 2280;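 active means percent inhibition above a per-plate cutoff, the plate mean of test compounds plus 3 SD, cut at about 30% in these data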
Target sequence (Q17339 whole entry, looked up): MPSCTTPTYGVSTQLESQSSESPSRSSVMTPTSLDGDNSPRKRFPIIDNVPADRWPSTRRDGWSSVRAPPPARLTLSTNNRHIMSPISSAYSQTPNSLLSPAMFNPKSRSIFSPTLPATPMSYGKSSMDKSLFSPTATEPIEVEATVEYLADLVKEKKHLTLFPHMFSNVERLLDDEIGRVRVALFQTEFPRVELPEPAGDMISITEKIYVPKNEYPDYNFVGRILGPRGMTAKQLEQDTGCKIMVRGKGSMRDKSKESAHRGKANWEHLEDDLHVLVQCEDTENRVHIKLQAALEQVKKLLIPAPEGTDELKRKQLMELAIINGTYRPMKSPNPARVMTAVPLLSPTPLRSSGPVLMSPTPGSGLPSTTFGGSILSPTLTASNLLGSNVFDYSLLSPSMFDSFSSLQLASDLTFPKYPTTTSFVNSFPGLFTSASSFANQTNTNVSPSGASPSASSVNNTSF
Mcl1 Bid PPI = disrupts binding of human Mcl-1 to Bid peptide; hit rate 0.97% among 220,000; inhibition, % at 21.7 µM; TR-FRET Mcl-1/Bid-Dy647 peptide binding, 1536-well; AID 1021; Q07820;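 active means compounds that cut the binding signal by more than half at the single screening dose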;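 further: His-tagged Mcl-1 with europium anti-His antibody binding Bid BH3 peptide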
Each line names hits and unclear results; the compound was inactive in the other large screens.

O=c1cc(CN2CCN(c3ccc(F)cc3)CC2)nc2sccn12	Bcl-xL primary 34
O=C(Nc1ccccc1)c1sc(N2CCOCC2)nc1-c1ccccc1	none
O=C(COc1ccccc1)Nc1sc2c(c1C(=O)NCc1cccnc1)CCCC2	Mcl1 Bid PPI 59
O=C(c1cc(-c2ccco2)on1)N1CCc2ccccc2C1	Mcl1 Noxa PPI 69
COc1ccc(NS(=O)(=O)c2cccs2)cn1	none
Cc1cc(C)c2nc(N3CCCN(C(=O)c4ccco4)CC3)c(C#N)cc2c1	Mcl1 Noxa PPI 73, Mcl1 Bid PPI 55
CC(C)(C)n1nnnc1C(c1cccnc1)N1CCN(c2cccc(C(F)(F)F)c2)CC1 (stereo not given)	Mcl1 Bid PPI 58
O=C(COc1ccc2ccccc2c1)Nc1cccc2c1C(=O)NC2=O	Mcl1 Bid PPI 60
CCOC(=O)c1ccccc1NC(=O)CSc1nc(N)cc(=O)[nH]1	none (no result: Bim-Mcl-1)
Nc1nnc(CC(=O)N/N=C/c2ccc(-c3ccccc3Cl)o2)s1	none
CC(C)Oc1ccc(S(=O)(=O)N2CCOCC2)cc1NC(=O)CN1C(=O)NC2(CCCC2)C1=O	none (no result: Mcl1 Noxa PPI, Bim-Mcl-1, Mcl1 Bid PPI)
O=C(COC(=O)c1ccc2c(=O)n3c(nc2c1)CCC3)NC1CCS(=O)(=O)C1 (stereo not given)	none
Cc1ccc2nc(N3C(=O)C(O)=C(C(=O)c4cc5ccccc5o4)C3c3cccs3)sc2c1 (stereo not given)	Mcl1 Noxa PPI 70
O=C(OCc1cccc([N+](=O)[O-])c1)c1ccc[nH]c1=O	none (no result: Mcl1 Noxa PPI, Bim-Mcl-1, Mcl1 Bid PPI)
Cc1cccc(C)c1NC(=O)N1C2CCC1CC(O)(c1cccnc1)C2 (stereo not given)	Mcl1 Noxa PPI 53
O=C(CCN1C(=O)/C(=C\C=C\c2ccccc2)SC1=S)Nc1ccc(C(=O)O)cc1	none (no result: Mcl1 Noxa PPI, Bim-Mcl-1, Mcl1 Bid PPI)
NS(=O)(=O)c1ccc(-c2ccc(/C=C3\SC(=S)N(C4CCS(=O)(=O)C4)C3=O)o2)cc1 (stereo not given)	Mcl1 Noxa PPI 79, Mcl1 Bid PPI 51 (no result: Bim-Mcl-1)
Nc1c(C(=O)Nc2nccs2)sc2nc(-c3cccs3)cc(C(F)(F)F)c12	Bcl-xL primary 31
O=c1[nH]c(O)c(C=Nc2ccc(Cl)cc2Cl)c(=O)[nH]1	none (no result: MCL1-BIM inh, Bcl-xL primary, Bim-Mcl-1, GLD-1 RNA inh)
COc1cccc(C(=O)Nc2ccc(N(C)C)cc2)c1OC	Mcl1 Noxa PPI 65
COc1ccc(CNC(=O)CCC(=O)Nc2nnc(C(F)(F)F)s2)cc1	none (no result: Mcl1 Noxa PPI, Bim-Mcl-1, Mcl1 Bid PPI)
CNC(=O)CS(=O)(=O)CC(=O)Nc1cc(OC(C)C)c(Cl)cc1Cl	none
COc1cccc(CC(=O)N(CCC2=CCCCC2)c2c(N)n(Cc3ccccc3)c(=O)[nH]c2=O)c1	none (no result: Mcl1 Noxa PPI, Bim-Mcl-1, Mcl1 Bid PPI)
CC(C)c1ccccc1NC(=O)COC(=O)c1cc([N+](=O)[O-])ccc1N1CCOCC1	none (no result: Mcl1 Noxa PPI, Bim-Mcl-1, Mcl1 Bid PPI)
CC(C)Cn1cc(C(=O)N2CCC(C)CC2)c2c3ccccc3n(C)c2c1=O	none
O=C(c1cnn2c(C(F)(F)F)cc(-c3cccs3)nc12)N1CCN(C(c2ccccc2)c2ccccc2)CC1	Bcl-xL primary 85
C=CCn1c(C)cc(C2=NNC(=Nc3ccc(C)cc3)SC2)c1C	none
CC(C)(CO)Cc1cc(C(C)(C)C)c(O)c(C(C)(C)C)c1	none (no result: Mcl1 Noxa PPI, Bim-Mcl-1, Mcl1 Bid PPI)
CCc1ccc(CCC(=O)Nc2ccc(C)cc2C)o1	Mcl1 Bid PPI 84
O=c1/c(=C/c2ccccn2)sc2nc3ccccc3n12	none
Cc1cccc(N2CCN(C(=O)Cc3ccc(Br)cc3)CC2)c1C	Mcl1 Bid PPI 61
C=CCN(C(=O)c1csnn1)C(C(=O)NC1CCCC1)c1c(F)cccc1Cl (stereo not given)	none (no result: Mcl1 Noxa PPI, Bim-Mcl-1, Mcl1 Bid PPI)
CCCc1c(C(=O)Nc2cc(C)on2)cnn1-c1ccccc1	none (no result: Bim-Mcl-1)
CCN1C(=O)/C(=C/c2cccs2)SC1=Nc1ccc(OC)cc1	Mcl1 Bid PPI 97
Cc1ccc(N=C2NC(=O)/C(=C\c3ccco3)S2)cc1	none
O=C(O)c1cc(C(=O)O)cc(-c2ccc(/C=c3/sc4nc5ccccc5n4c3=O)o2)c1	Mcl1 Noxa PPI 54 (no result: MCL1-BIM inh, Bcl-xL primary, GLD-1 RNA inh)
CCOC(=O)c1ccc(S(=O)(=O)N2CCNCC2)cc1	Mcl1 Bid PPI 54
CCOC(=O)CN1C(=O)S/C(=C\c2ccc(-c3ccc(C(=O)O)c(Cl)c3)o2)C1=O	none (no result: Mcl1 Noxa PPI, Bim-Mcl-1, Mcl1 Bid PPI)
CC(=O)C1=C(c2ccccc2)NC(=S)NC1c1ccc(O)c(O)c1 (stereo not given)	Mcl1 Noxa PPI 52
COc1ccc(/C=N/n2c(N)nc(-c3ccccc3)c2-c2ccccc2)cc1	Mcl1 Bid PPI 56.5
O=C(CSc1nnc(CNC(=O)c2cccc(C(F)(F)F)c2)o1)NC1CCCC1	none (no result: Mcl1 Noxa PPI, Bim-Mcl-1, Mcl1 Bid PPI)
O=S(=O)(Nc1ccc2nc(-c3ccc(Br)o3)[nH]c2c1)c1ccccc1	Mcl1 Noxa PPI 52 (no result: MCL1-BIM inh, Bcl-xL primary, GLD-1 RNA inh)
COc1cc(/C=C(\C#N)c2nc3ccc(C)cc3[nH]2)cc([N+](=O)[O-])c1O	Mcl1 Noxa PPI 80.6 (no result: MCL1-BIM inh, Bcl-xL primary, GLD-1 RNA inh)
CN(C)c1ccc(Nc2nc(-c3cccnc3)cs2)cc1	Mcl1 Noxa PPI 60
O=[N+]([O-])c1cccc(N/N=C/c2cccc(O)c2O)c1	Mcl1 Noxa PPI 67
CCN1/C(=C/c2cc[n+](C)cc2)C=Cc2cc(C)ccc21	Mcl1 Noxa PPI 56
CCOC(=O)C1CCN(c2c(NCCCN(CC)Cc3ccccc3)c(=O)c2=O)CC1	Mcl1 Noxa PPI 71
CCO[C@H]1OC(C(=O)N2CCN(Cc3ccc4c(c3)OCO4)CC2)=C[C@@H](C2CC2)[C@@H]1CCCO	none
Cc1ccc(-n2c(C)nc3oc4ccccc4c(=O)c3c2=O)cc1	Mcl1 Noxa PPI 65
Cc1ccc2nc(N3C(=O)C(O)=C(C(=O)c4ccco4)C3c3ccc(O)cc3)sc2c1 (stereo not given)	none (no result: Mcl1 Noxa PPI, Bim-Mcl-1, Mcl1 Bid PPI)
CCOc1ccc(NC(=O)c2cc(F)c(F)cc2Cl)cc1OCC	none
CCC(=O)NCCn1c(C)cc2ccccc21	none

Screening results from PubChem BioAssay.
